Source: PubChem BioAssay AID588742 (Southern Research Specialized Biocontainment Screening …, 2011)
In all, about 1,800 compounds went through this assay and about 410 (23%) were called active. No rule for the calls is given here. These entries were drawn from the full list. Results with a measured potency or affinity are listed apart.

Assay: viability of Vero cells under compound – cytotoxicity control for flavivirus capping enzyme inhibitors (AID 588742)
Details: cytotoxicity counter-screen; series mostly up to 40 µM

Compound | outcome
Cc1ccc(C2c3sc(=O)[nH]c3SC3C(=O)NC(=O)C32)cc1 (stereo unspecified) | inactive
COc1cccc(/C=C2\SC(=S)N(NS(=O)(=O)c3ccc(C)cc3)C2=O)c1OC | inactive
CC1(C)CC(=O)C(C(c2ccc(Br)cc2)C2C(=O)CC(C)(C)CC2=O)C(=O)C1 | inactive
CC1=NN(Cc2ccccc2)C(=O)C1C(c1ccccc1)C(C#N)C#N (stereo unspecified) | inactive
CCOc1ccccc1NC(=O)CN1C(=O)COc2ccc(S(=O)(=O)N3CCOCC3)cc21 | inactive
Cc1cc(OCC(=O)NC2CCN(Cc3ccccc3)CC2)c2c(C)c(C)c(=O)oc2c1 | inactive
O=C1ON=C(c2cccc([N+](=O)[O-])c2)/C1=C/c1ccc(O)cc1 | inactive
O=C1/C(=C/c2ccc(C(=O)O)cc2)CCC/C1=C\c1ccc(C(=O)O)cc1 | inactive
O=C(O)c1cccc(N2C(=O)C=CC2=O)c1 | inactive
Cc1ccc([C@H]2C(C(=O)O)=CC[C@@H](c3ccc(Cl)c(Cl)c3)N2S(=O)(=O)c2ccc(C)cc2)cc1 | inactive
O=C(COc1ccccc1/C=C\c1[nH]c(=O)[nH]c(=O)c1[N+](=O)[O-])Nc1ccccc1 | inactive
CCOC(=O)CC1=NN(c2ccccc2)C(=O)/C1=C\c1ccc(OC)cc1OC | inactive
CCOC(=O)c1c2c(c(=S)n(-c3ccccc3)c1N)CCC2 | inactive
O=S(=O)(Nc1nc(-c2sccc2Cl)cs1)c1cc(Cl)ccc1Cl | inactive
Fc1cccc(Cl)c1CNc1ccc(N2CCCC2)cc1 | inactive
CCN1C(=NCc2ccccc2)N[C@@H](c2ccccc2)[C@H](C(=O)OC)[C@H]1C | inactive
O=C(Cc1ccc(Br)cc1)Nc1ccc2[nH]ncc2c1 | inactive
CN(CCO)c1cc(Sc2nc3ccccc3s2)c2nonc2c1[N+](=O)[O-] | inactive
O=c1cc(-c2ccccc2)[nH]c2[nH]n(-c3ccccc3)c(=O)c12 | inactive
O=C(O)c1ccc(Cl)c(S(=O)(=O)Nc2ccccc2C(=O)Nc2ccc(Cl)cc2)c1 | inactive
Cc1ccc(C)c(S(=O)(=O)Nc2ccccc2C(=O)Nc2ccc(S(=O)(=O)Nc3ncccn3)cc2)c1 | inactive
CC(=C\c1ccccc1)/C=C1/SC(=S)N(C(C(=O)O)C(C)C)C1=O (stereo unspecified) | inactive
Cc1cc(C(=O)N/N=C/c2ccc(O)c(O)c2O)c(C)n1-c1ccccc1 | inactive
Oc1cccc(/C=N/N=C/c2cccc(O)c2O)c1O | inactive
CCN(CC)S(=O)(=O)c1cccc(C(=O)N/N=C/c2ccc(O)c(O)c2O)c1 | inactive
Oc1ccc(/C=N/N2CCCCC2)c(O)c1O | inactive

Compound | outcome
O=C1N=c2ccccc2=C1c1sc(=S)n(NC(=O)c2cccc(O)c2)c1O | inactive
CC1=NN(c2ccc(C)cc2C)C(=O)C1C(c1ccccc1)C1C(=O)N(c2ccc(C)cc2C)N=C1C (stereo unspecified) | inactive
O=C(O)c1ccccc1-c1ccccc1C(=O)Nc1ccc2c(c1)oc(=O)c1ccccc12 | inactive
Cc1cc(C)c(C(=O)COc2cccnc2[N+](=O)[O-])cc1C | inactive
Nc1scc2c(C(=O)N/N=C/c3ccc(Cl)cc3)nn(-c3ccccc3)c(=O)c12 | inactive
COc1ccc(/C=N/NC(=O)c2nn(-c3ccccc3)c(=O)c3c(N)scc23)cc1 | inactive
Cc1[nH]c(=O)c(C#N)c(C)c1CCC(=O)Nc1cc(S(C)(=O)=O)ccc1Cl | inactive
N#Cc1c([N+](=O)[O-])cc([N+](=O)[O-])cc1S(=O)(=O)Cc1ccccc1 | inactive
CSc1nc(SCC(=O)O)c2sc3nc(-c4ccccc4)c4c(c3c2n1)CCC4 | inactive
CCCS(=O)(=O)c1nc(S(=O)(=O)c2ccc(C)cc2)c(N2CCC(O)CC2)s1 | inactive
O=C(O)c1cccc2c1C(=O)c1ccc(-c3ccc(F)cc3OCc3ccccc3)cc1S2(=O)=O | inactive
Cc1nc(N2C(=O)C(=O)/C(=C(/O)c3ccccc3)C2c2ccco2)sc1C (stereo unspecified) | inactive
C=CCOc1ccc(/C=C2/C(=O)ON=C2C)cc1OCC | inactive
CCCOc1ccc(/C=C2/C(=O)ON=C2C)cc1OCC | inactive
CCc1cc(=O)oc2cc(OCC(=O)NCCCn3ccnc3)c(Cl)cc12 | inactive
CC1(C)CC(=O)C(=Cc2cn(CCC#N)nc2-c2ccc(F)cc2)C(=O)C1 | inactive
CCOc1cc(/C=C2\NC(=O)NC2=O)cc([N+](=O)[O-])c1O | inactive
COc1ccc(NC(=O)Nc2c(O)ccc3ccccc23)cc1 | inactive
O=C(NCCCl)NNC(=O)c1cc2ccccc2cc1O | inactive
COc1ccc2c(c1)Cc1cc(NC(=O)c3ccccc3-c3ccccc3C(=O)O)ccc1-2 | inactive
COc1ccccc1NC(=O)NNC(=O)c1cc2ccccc2cc1O | inactive
O=C1c2ccccc2C(O)(c2ccccc2)N1c1ccc([N+](=O)[O-])cc1Cl (stereo unspecified) | inactive
CCC1(C)Cc2c(sc3[nH]c(=O)[nH]c(=O)c23)CS1 (stereo unspecified) | inactive
CC1(C)Cc2c(sc3nc4n(-c5ccccc5)c(=O)c(CCC(=O)O)nn4c(=O)c23)CO1 | inactive
CCOc1cc(/C=N/N=C2/NC(=O)C(CC(=O)O)S2)ccc1OCc1ccccc1Cl (stereo unspecified) | inactive
COc1ccccc1N1CCN(/N=C/c2cccc(OC)c2O)CC1 | inactive

Compound | outcome
Oc1ccc(NCc2ccccc2OCc2ccccc2F)cc1 | inactive
CCOc1ccccc1CNc1ccc(O)cc1 | inactive
COC(=O)C1=CN(c2cccc(C)c2)C=C(C(=O)OC)C1c1cc(OC)c(O)c([N+](=O)[O-])c1 | inactive
COc1ccc(/C=c2\sc3nc(=O)c(C)nn3c2=O)c(OC)c1 | inactive
CCOC(=O)c1c(/N=C/c2cccc([N+](=O)[O-])c2O)sc(C)c1C | inactive
C=CCOC(=O)C1=C(C)N=c2s/c(=C3\C(=O)N(CC(=O)O)c4ccccc43)c(=O)n2C1c1ccc(OC)cc1 (stereo unspecified) | inactive
Cc1ccc(S(=O)(=O)Nn2c(C)ccc2C)cc1 | inactive
Cc1ccc(C(c2c(O)nc3n(c2=O)CCS3)c2c(O)nc3n(c2=O)CCS3)cc1 | inactive
NS(=O)(=O)c1ccc(N=Nc2c(O)c(C(=O)O)cc3ccccc23)cc1 | inactive
CC(=O)N1c2ccc(S(=O)(=O)N(C)CC(=O)NCc3ccc(C)cc3)cc2CC1C (stereo unspecified) | inactive
COc1cc(/C=C/c2[nH]c(=O)[nH]c(=O)c2[N+](=O)[O-])cc([N+](=O)[O-])c1O | inactive
CCCOc1ccc(C(=O)N/N=C/c2ccc(-c3ccc(S(=O)(=O)Nc4ncccn4)cc3)o2)cc1 | inactive
O=C(/C=C/Nc1ccc(S(=O)(=O)Nc2ncccn2)cc1)c1cccs1 | inactive
O=C1NN(c2ccccc2)C(=O)/C1=C/c1ccc(-c2ccc(C(=O)O)cc2)o1 | inactive
Nc1nc2ncc(C(=O)c3cc(Cl)cc(Cl)c3O)cc2s1 | inactive
C=CCn1c(=O)c(CCC(=O)Nc2ccc(N3CCOCC3)cc2)nc2cc(C(F)(F)F)ccc21 | inactive
CC1(OC(=O)c2ccco2)C(=O)C=C2C=C(C3CC3)OC=C2C1=O (stereo unspecified) | inactive
O=C(CCC1CCCC1)NNC(=O)c1cc2ccccc2cc1O | inactive
O=C(NC1CCCCC1)c1cc2ccccc2cc1O | inactive
C/C(=N/NC(=O)c1cc(O)c(O)c(O)c1)c1ccc([N+](=O)[O-])cc1 | inactive
Cc1cc(C)c2nc(N3C(=O)C(O)=C(C(=O)c4ccco4)C3c3ccc(O)cc3)sc2c1 (stereo unspecified) | inactive
O=C(CNS(=O)(=O)c1ccc2ccccc2c1)OCC(=O)c1ccc(Br)s1 | inactive
O=C(c1ccccc1)c1ccc(OCC(O)CN2CCN(S(=O)(=O)N3CCCCC3)CC2)cc1 (stereo unspecified) | inactive
CC(C)c1ccc(Nc2ccc(C(=O)O)cc2[N+](=O)[O-])cc1 | inactive
CCc1nnc(N/N=C/c2ccc(N3CCC(C)CC3)c([N+](=O)[O-])c2)n1N | inactive
COc1ccc(C2CC(c3ccccc3)=NN2c2ccc(Cl)c(C(=O)O)c2)cc1 (stereo unspecified) | inactive

Compound | outcome
O=C(CCN1C(=O)/C(=C\C=C\c2ccccc2)SC1=S)Nc1ccccc1C(=O)O | inactive
O=C1CCC/C(=N/Nc2ccc(Cl)cc2)C1 | inactive
COc1cc(C2C(C#N)=C(N)OC3=C2C(=O)CC(C)(C)C3)c([N+](=O)[O-])cc1OC (stereo unspecified) | inactive
COc1ccc2c([N+](=O)[O-])c(Cl)[nH]c2c1 | inactive
Cc1[nH]c2ccccc2c1C1=CC(=O)C=CC1=O | inactive
CC(=O)N1CCN(c2ccc(NCc3ccc(Br)o3)cc2)CC1 | inactive
Cc1nc2nc(-c3cccs3)cn2nc1C | inactive
CCCCCCCC1=NN(c2ccc(S(=O)(=O)O)cc2)C(=O)C1N=O (stereo unspecified) | inactive
COC(=O)c1ccc(N2NC(=O)/C(=C/c3ccc(OC)c(OC)c3)C2=O)cc1 | inactive
O=C1NN(c2ccccc2)C(=O)/C1=C\c1cccc(OC(=O)c2cccs2)c1 | inactive
Oc1ccc(/C=N/N2CCOCC2)c(O)c1O | inactive
Cc1cccc(N/N=C/c2ccc(O)c(O)c2O)c1 | inactive
CN=c1scc(C)n1/N=C/c1ccc(O)c(O)c1O | inactive
COCCNC(=O)Nc1ccc2nc(-c3ccco3)c(-c3ccco3)nc2c1 | inactive
Cc1nc2ccccc2c(=O)n1/N=C/c1ccc(O)c(O)c1O | inactive
C#CCOc1ccc(/C=C2/C(=O)ON=C2C)cc1Cl | inactive
O=C1CCNc2cc3ccccc3cc21 | inactive
COc1ccc(C2C(C#N)=C(N)Oc3c2c(C)nn3-c2ccccc2)cc1Cn1nc(C)c([N+](=O)[O-])c1C (stereo unspecified) | inactive
O=c1[nH]n2c(=O)c3c([nH]c2c1N=Nc1cccc(C(F)(F)F)c1)CCCC3 | inactive
O=c1oc2ccccc2c(O)c1/C=C1\C=Nc2ccccc21 | inactive
CCOc1ccc(N2C(=O)C(Cl)=C(N3CCOCC3)C2=O)cc1 | inactive
COC(=O)c1c(C)c2c(C)cc3ccccn3c-2c1C(=O)OC | inactive
Cc1c(CCC(=O)O)c(=O)oc2c(C)c(OCc3cc4c(cc3Cl)OCO4)ccc12 | inactive
